# Screening results (PubChem BioAssay)
# The list is not random: actives were taken first. Their share in the collection is about 6.1%.
# Hsp90 inh: displaces geldanamycin probe from tumor Hsp90; NCI-N417 lysate Hsp90, Cy3B-geldanamycin FP displacement; inhibition, % at 30 µM; actives 0.35% (n = 64,000);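 active means inhibition above 50%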;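 further: 0% = tracer plus lysate wells and 100% = tracer alone without lysate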
# M1 agonist: agonists of M1 muscarinic receptor; actives 3% (n = 64,000); AID 626; CHO-M1 cells, Fluo-4 calcium fluorescence, agonist mode; stronger effect = higher value; B-score at 10 µM;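 active means fluorescence rise, raw or as B-score row- and column-corrected plate score, outside the 99.7% band of its plate's samples, either direction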
# DUSP1 inh: inhibitors of human MKP-1 phosphatase | P28562 | inhibition, %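 (compounds tested at a single concentration somewhere between 10 and 100 µM)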 | recombinant MKP-1, OMFP hydrolysis fluorescence | actives 0.15% (n = 65,000) | AID 374;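 active means inhibition above about 50%, limit read from the data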;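 further: 0% = DMSO max control wells and 100% = wells with enzyme stopped by NaOH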
# Target sequence (P28562 whole entry, looked up): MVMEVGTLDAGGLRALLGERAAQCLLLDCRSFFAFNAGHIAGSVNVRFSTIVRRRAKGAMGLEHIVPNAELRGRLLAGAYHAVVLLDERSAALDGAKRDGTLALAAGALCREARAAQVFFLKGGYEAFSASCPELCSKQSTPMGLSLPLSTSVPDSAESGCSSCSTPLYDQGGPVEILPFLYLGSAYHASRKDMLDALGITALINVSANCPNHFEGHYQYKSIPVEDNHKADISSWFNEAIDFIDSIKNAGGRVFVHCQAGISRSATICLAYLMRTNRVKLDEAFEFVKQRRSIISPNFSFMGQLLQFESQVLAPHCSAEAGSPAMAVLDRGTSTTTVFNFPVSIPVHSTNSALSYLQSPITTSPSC
# Cdc25B inh: inhibitors of human Cdc25B phosphatase; AID 368; actives 0.1% (n = 65,000); inhibition, %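 (compounds tested at 10 µM final in the well)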; recombinant Cdc25B, OMFP fluorescence Ex485/Em525; P30305; in the data active means inhibition above about 50%
# M1 antagonist: M1 muscarinic receptor (rat) antagonism. actives 3.4% (n = 64,000). AID 628. CHO-M1 cells, Fluo-4 calcium, ACh EC80 antagonist mode; stronger effect = lower value. P08482. B-score at 10 µM;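 active means calcium fluorescence response, raw or row-and-column corrected B-score, differing from the plate sample mean either way at a set confidence level, mostly lower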
# MMP13 inh: MMP13 (human) collagenase inhibition; P45452; MMP-13 fTHP FRET cleavage, Mca fluorescence; inhibition, % at 4 µM; actives 0.07% (n = 65,000); AID 570;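 active means inhibition above the mean of compound-free control plate wells plus 3 SD, cut at about 14% in these data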;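 further: 0% = DMSO wells and 100% = wells with reference MMP-13 inhibitor after basal subtraction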
# M1 antag conf: confirmation of rat M1 muscarinic receptor antagonists; actives 43% (n = 1,700); AID 677; CHO-M1 cells, Fluo-4 calcium, ACh EC80 antagonism; stronger effect = lower value; calcium response (max-min fluorescence) at 10 µM; shares compounds with M1 antagonist;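 active means calcium response below the same-plate mean of wells given acetylcholine alone at its 80%-effect dose, minus 3 SD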;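 further: raw fluorescence intensity difference in arbitrary instrument units and not normalized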
# mGluR4 antag: selectivity test for M1 antagonists: human mGluR4 receptor; actives 0.9% (n = 1,700); AID 678; CHO-mGluR4 calcium flux, Fluo-4 fluorescence, glutamate EC80; stronger effect = lower value; fluorescence response (max-min) at 10 µM; shares compounds with M1 antagonist;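 active means fluorescence response below the plate's average for near-maximal glutamate wells, less 3 SD of those wells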;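 further: raw unnormalized fluorescence span taken in the window right after glutamate addition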
# * hit, by the source's call; i = inactive; x = no result given.
SMILES,Hsp90 inh,M1 agonist,DUSP1 inh,Cdc25B inh,M1 antagonist,MMP13 inh,M1 antag conf,mGluR4 antag
CCn1c(SCC(=O)Nc2c(C)n(C)n(-c3ccccc3)c2=O)nnc1-c1cccc(C)c1,1,2.5,18,-3,-1.9*,0,575,196
CCOc1cc(C(=O)N(C)c2ccccc2)cc(OCC)c1OCC,-2,0.45,5,-7,-0.77,4,x,x
CCOc1ccc(C(=O)CCN2CCCCCC2)cc1,-1,2.3,12,-15,-2.5*,-4,444,196
CCOc1ccc(-c2cnc(SCC(N)=O)nc2N)cc1,0,-0.013,-4,-12,0.47,2,x,x
Cc1ccc2oc(=O)c3cnn(CC(=O)Nc4ccccc4N4CCN(C)CC4)c3c2c1,1,0.054,5,-3,-16*,3,252*,259
COc1ccc(NC(=O)N(CCC(C)C)C(C)c2ccccn2)c(OC)c1 (configuration not stated),0,0.46,4,-5,0.9,1,x,x
Nc1nc(Cl)nc2c1ncn2[C@@H]1O[C@H](CO)[C@H](O)C1O (some centres not stated),6,x,x,x,x,x,x,x
CC1CCCCN1CCCNC(=O)C1CCN(c2nc3ccccc3o2)CC1 (configuration not stated),-4,-0.38,-6,-15,-4.1*,7,67*,242
O=C(Nc1ccccc1)c1cccnc1N1CCOCC1,1,0.53,1,53*,-3.3*,0,709,258
Cc1onc(COc2ccccc2O)c1Br,-3,0.0074,3,-4,-0.22,1,x,x
Cc1cccn2c(=O)c3cc(C(=O)NC4CCCC4)c(=N)n(C4CCCC4)c3nc12,0,-0.098,7,2,-4.8*,i,367*,258
CCOC(=O)c1cnc(C(C)(C)C)[nH]c1=O,4,-0.0095,4,-11,-0.26,3,x,x
O=C(Cn1c(SCC(=O)NC2CCCC2)nnc1-c1ccncc1)Nc1ccc2c(c1)OCO2,-2,-0.97,6,-11,-0.1,-5,x,x
CCOCCCn1c(=N)c(C(=O)NCc2ccc3c(c2)OCO3)cc2c(=O)n3cccc(C)c3nc21,-4,0.41,10,4,-10*,-48,91*,202
Clc1ccccc1OCCCCN1CCCC1,-1,-0.89,1,-15,-1.7*,-1,454,186
COc1ccccc1-c1nc(-c2cccc(C)c2)no1,-6,0.18,-12,-35,0.43,3,x,x
O=C(CN1CCSCC1)N1CCc2[nH]c3ccc(Br)cc3c2C1,-5,-0.14,14,-3,-11*,0,124*,230
Cc1c2cccn2cc[n+]1C,-1,-0.8,-37,-13,-0.4,-48,x,x
CCCCn1c(SCC(=O)Nc2nnc(CC)s2)nc2ccccc2c1=O,-3,-0.71,17,-13,-7.8*,1,602,230
Cc1ccc(-c2nn(CC(=O)NCCN3CCOCC3)c(=O)c3ccccc23)cc1,-3,1.9,10,-6,-2.5*,-1,657,220
c1ccc(CN2CCC(N3CCN(Cc4ccc5c(c4)OCO5)CC3)CC2)cc1,1,-0.5,-2,-3,-2.3*,5,330*,197
CCC(OC(=O)c1cccs1)C(=O)NC1CCCCC1 (configuration not stated),1,0.39,-19,4,1.1,4,x,x
CCCCSc1nc2c(c(=O)[nH]c(=O)n2C)n1CCc1ccccc1,-1,-0.0089,1,-3,-0.035,3,x,x
Cc1c(C(=O)O)sc2ncnc(N3CCCCC3C)c12 (configuration not stated),-4,-0.53,-3,-1,0.42,3,x,x
COc1ccc(C(C(=O)OC(C)CN(C)C)c2ccccc2)cc1 (configuration not stated),0,-0.14,-3,-18,-3*,-18,333*,214
SMILES,Hsp90 inh,M1 agonist,DUSP1 inh,Cdc25B inh,M1 antagonist,MMP13 inh,M1 antag conf,mGluR4 antag
N#Cc1nc(-c2cccc3ccccc23)oc1N1CCCCC1,-11,-1.1,-5,-1,-0.04,-54,x,x
Cc1ccc(S(=O)(=O)c2c(C)nn(C(C)(C)C)c2OC(=O)C(C)(C)C)cc1,-1,-0.2,13,-12,-0.31,-1,x,x
CCN(CC)CCOc1cccc(C(C)C)c1,-6,-0.029,-3,-3,-4.5*,3,294*,213
C1=Nc2c(Nc3ccccc3)ncnc2Oc2ccccc21,1,0.12,-8,-2,-0.33,-2,x,x
CC(O)C(=O)NCCOCCOCCNC(=O)C(C)O (configuration not stated),-1,0.48,12,8,0.12,-4,x,x
COc1ccc(CNC(=O)NCc2ccc(OC)c(OC)c2)cc1OC,-4,-1.4,-10,2,-2.4*,-5,524,206
COCCOC(=O)C1=C(C)NC2=C(C(=O)CCC2)C1c1ccc2c(c1)OCO2 (configuration not stated),0,1.1,2,-9,0.99,-21,x,x
CCCCCC(=O)Nc1ccc(N2CCN(CC)CC2)c(Cl)c1,-4,0.38,-8,-23,-11*,-3,46*,259
Cc1cc(C(=O)CSc2nncs2)c(C)n1-c1ccc2c(c1)OCO2,-2,-0.0083,18,2,-4.2*,-5,403*,227
Cc1ccccc1CN1C(=O)C2(OCCCO2)c2ccccc21,-6,-0.29,6,5,0.72,-1,x,x
O=[N+]([O-])c1ccc(CSc2ncnc3c2ncn3[C@@H]2O[C@H](CO)[C@H](O)C2O)cc1 (some centres not stated),-1,x,x,x,x,x,x,x
Cc1cc(=O)n2nc(N3CCC(C(=O)N4CCN(Cc5ccccc5)CC4)CC3)sc2n1,-6,-0.059,6,-13,-6*,0,660,262
C/C(Cl)=C\Cn1c(NCCc2ccccc2)nc2c1c(=O)n(C)c(=O)n2C,-7,1.1,-9,4,0.13,0,x,x
O=C(Nc1ccc(-n2nncc2-c2ccco2)cc1)c1ccc(F)cc1,-4,-0.46,-2,-13,0.29,0,x,x
COc1ccc(CC(=O)N2CCN(c3ccccn3)CC2)cc1OC,-1,0.078,-11,1,1.5,-16,x,x
CCC(c1nnnn1Cc1ccco1)N(Cc1ccccc1OC)Cc1cc2cc(C)ccc2[nH]c1=O (configuration not stated),-1,0.65,18,5,-2.2*,-5,590,201
CCC(NC(=O)NCc1cccnc1)(C(F)(F)F)C(F)(F)F,-2,-0.73,5,0,0.89,1,x,x
CCOC(=O)C1CCCN(C(=O)Cc2ccc(OC)c(OC)c2)C1 (configuration not stated),-6,-0.01,-4,-9,0.17,-1,x,x
Cc1nc2ncnn2c(C)c1CCC(=O)N1CCOCC1,0,-0.12,19,-4,-0.4,0,x,x
